Test results from PubChem BioAssay AID1159580 (chemical genetic matrix, 2015).
Hit rate of the full screen: of about 5,500 compounds, about 2,000 (36%) were called active. Not shown: some 18% with an inconclusive outcome. Rule as the data show it: active = normalized growth mostly below about 0.91 (no sharp cut-off); inconclusive = no clear call, values can overlap the other calls; inactive = mostly above about 0.92. This is one part of the list.

Assay: chemical genetic growth profiling, strain panel (AID 1159580);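 also: tested at 20 µM; growth read once vehicle control cultures reached saturation at 30 °C; 1 = growth at the plate median or of vehicle wells; lower values mean less growth of the strain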
Details: growth OD

Measured: normalized growth

CNC(=O)Oc1ccccc1OC(C)C
inactive: S. cerevisiae deletion strains, locus YJR043C, strain POL32, hits give low values 1.01 | S. cerevisiae deletion strains, locus YJR075W, strain HOC1, hits give low values 1.02 | S. cerevisiae deletion strains, locus YKL009W, strain mrt4, hits give low values 0.986 | S. cerevisiae deletion strains, locus YKL068W, hits give low values 0.991 | S. cerevisiae deletion strains, locus YKL085W, strain MDH1 (second series), hits give low values 0.982 | S. cerevisiae deletion strains, locus YKL085W, strain MDH1, hits give low values 0.982 | S. cerevisiae deletion strains, locus YKL160W, strain elf1, hits give low values 0.996 | S. cerevisiae deletion strains, locus YKL190W, strain CNB1, hits give low values 1.01 | S. cerevisiae deletion strains, locus YKR001C, strain vps1, hits give low values 0.99 | S. cerevisiae deletion strains, locus YKR026C, strain gcn3, hits give low values 0.993 | S. cerevisiae deletion strains, locus YKR091W, strain srl3, hits give low values 0.989 | S. cerevisiae deletion strains, locus YLL001W, strain dnm1, hits give low values 0.995 | S. cerevisiae deletion strains, locus YLL026W, hits give low values 0.986 | S. cerevisiae deletion strains, locus YLL041C, strain sdh2, hits give low values 0.994 | S. cerevisiae deletion strains, locus YLR027C, strain aat2, hits give low values 0.995 | S. cerevisiae deletion strains, locus YLR039C, strain RIC1, hits give low values 1.05 | S. cerevisiae deletion strains, locus YLR058C, strain SHM2, hits give low values 1.02 | S. cerevisiae deletion strains, locus YLR102C, strain apc9, hits give low values 0.988 | S. cerevisiae deletion strains, locus YLR221C, strain rsa3, hits give low values 0.986 | S. cerevisiae deletion strains, locus YLR258W, strain gsy2, hits give low values 0.984 | S. cerevisiae deletion strains, locus YLR262C, strain YPT6 (second series), hits give low values 1.01 | S. cerevisiae deletion strains, locus YLR262C, strain YPT6, hits give low values 1.06 | S. cerevisiae deletion strains, locus YLR268W, strain sec22, hits give low values 0.99 | S. cerevisiae deletion strains, locus YLR320W, strain mms22, hits give low values 0.987 | S. cerevisiae deletion strains, locus YLR330W, strain CHS5, hits give low values 1.02 | S. cerevisiae deletion strains, locus YLR342W, strain FKS1 (second series), hits give low values 1 | S. cerevisiae deletion strains, locus YLR342W, strain FKS1, hits give low values 0.99 | S. cerevisiae deletion strains, locus YLR357W, strain rsc2, hits give low values 0.953 | S. cerevisiae deletion strains, locus YLR370C, strain arc18, hits give low values 0.992 | S. cerevisiae deletion strains, locus YLR371W, strain rom2, hits give low values 0.987 | S. cerevisiae deletion strains, locus YLR384C, strain iki3, hits give low values 0.99 | S. cerevisiae deletion strains, locus YLR418C, strain cdc73, hits give low values 0.97 | S. cerevisiae deletion strains, locus YML016C, strain PPZ1, hits give low values 1.03 | S. cerevisiae deletion strains, locus YML032C, strain rad52, hits give low values 0.989 | S. cerevisiae deletion strains, locus YML120C, strain ndi1, hits give low values 0.986 | S. cerevisiae deletion strains, locus YML124C, strain tub3, hits give low values 0.991 | S. cerevisiae deletion strains, locus YMR058W, strain fet3, hits give low values 0.989 | S. cerevisiae deletion strains, locus YMR078C, strain ctf18, hits give low values 0.985 | S. cerevisiae deletion strains, locus YMR125W, strain sto1, hits give low values 0.957 | S. cerevisiae deletion strains, locus YMR129W, hits give low values 0.995 | S. cerevisiae deletion strains, locus YMR205C, strain PFK2, hits give low values 0.984 | S. cerevisiae deletion strains, locus YMR223W, strain ubp8, hits give low values 0.986 | S. cerevisiae deletion strains, locus YMR231W, strain pep5, hits give low values 0.988 | S. cerevisiae deletion strains, locus YMR263W, strain SAP30, hits give low values 1.03 | S. cerevisiae deletion strains, locus YMR307W, strain GAS1, hits give low values 0.988 | S. cerevisiae deletion strains, locus YNL067W, strain RPL9B, hits give low values 1.03 | S. cerevisiae deletion strains, locus YNL071W, strain lat1, hits give low values 1 | S. cerevisiae deletion strains, locus YNL128W, strain TEP1, hits give low values 1.02 | S. cerevisiae deletion strains, locus YNL153C, strain GIM3, hits give low values 1.02 | S. cerevisiae deletion strains, locus YNL209W, strain ssb2, hits give low values 0.994 | S. cerevisiae deletion strains, locus YNL233W, strain BNI4, hits give low values 0.982 | S. cerevisiae deletion strains, locus YNL248C, strain rpa49, hits give low values 0.979 | S. cerevisiae deletion strains, locus YNL250W, strain rad50, hits give low values 0.979 | S. cerevisiae deletion strains, locus YNL271C, strain bni1, hits give low values 0.968 | S. cerevisiae deletion strains, locus YNL298W, strain CLA4, hits give low values 0.98 | S. cerevisiae deletion strains, locus YNL307C, strain MCK1, hits give low values 0.992 | S. cerevisiae deletion strains, locus YNL322C, strain KRE1 (second series), hits give low values 0.98 | S. cerevisiae deletion strains, locus YNL322C, strain KRE1, hits give low values 1.01 | S. cerevisiae deletion strains, locus YNR049C, strain mso1, hits give low values 0.989 | S. cerevisiae deletion strains, locus YNR052C, strain pop2, hits give low values 0.986 | S. cerevisiae deletion strains, locus YOL006C, strain TOP1, hits give low values 1.06 | S. cerevisiae deletion strains, locus YOL012C, strain htz1 0.953 | S. cerevisiae deletion strains, locus YOL147C, strain pex11, hits give low values 0.993 | S. cerevisiae deletion strains, locus YOR001W, strain rrp6, hits give low values 0.998 | S. cerevisiae deletion strains, locus YOR061W, strain CKA2, hits give low values 1.01 | S. cerevisiae deletion strains, locus YOR069W, strain VPS5, hits give low values 1.01 | S. cerevisiae deletion strains, locus YOR070C, strain gyp1, hits give low values 0.986 | S. cerevisiae deletion strains, locus YOR080W, strain dia2, hits give low values 0.963 | S. cerevisiae deletion strains, locus YOR083W, strain WHI5, hits give low values 0.995 | S. cerevisiae deletion strains, locus YOR106W, strain vam3, hits give low values 0.991 | S. cerevisiae deletion strains, locus YOR136W, strain idh2, hits give low values 0.992 | S. cerevisiae deletion strains, locus YOR144C, strain elg1, hits give low values 0.995 | S. cerevisiae deletion strains, locus YOR184W, strain ser1, hits give low values 0.991 | S. cerevisiae deletion strains, locus YOR265W, strain rbl2, hits give low values 0.985 | S. cerevisiae deletion strains, locus YOR270C, strain vph1, hits give low values 1 | S. cerevisiae deletion strains, locus YOR290C, strain snf2, hits give low values 1 | S. cerevisiae deletion strains, locus YOR316C, strain cot1, hits give low values 0.992 | S. cerevisiae deletion strains, locus YPL051W, strain arl3, hits give low values 0.995 | S. cerevisiae deletion strains, locus YPL055C, strain LGE1, hits give low values 1.03 | S. cerevisiae deletion strains, locus YPL078C, strain atp4, hits give low values 0.998 | S. cerevisiae deletion strains, locus YPL106C, strain sse1, hits give low values 0.98 | S. cerevisiae deletion strains, locus YPL240C, strain hsp82, hits give low values 1 | S. cerevisiae deletion strains, locus YPL241C, strain CIN2, hits give low values 1.01 | S. cerevisiae deletion strains, locus YPR119W, strain clb2, hits give low values 0.994 | S. cerevisiae deletion strains, locus YPR141C, strain kar3, hits give low values 0.978 | S. cerevisiae deletion strains, locus YPR163C, strain tif3, hits give low values 0.987 | S. cerevisiae deletion strains, locus YPR167C, strain met16, hits give low values 0.989 | S. cerevisiae deletion strains, strain wtn01, hits give low values 0.984 | S. cerevisiae strains, strain wild type, hits give low values 1.01
